An excerpt weighted towards active compounds, which were near 19% of everything screened.
IL-1B inflam inh – qHTS for Inhibitors of Inflammasome Signaling: IL-1-beta AlphaLISA Primary Screen. THP-1 LPS/ATP IL-1B secretion, AlphaLISA, 16 h; active compounds read low. activity change, % at 57.5 µM. 360,000 tested, 4.7% active; in the data active = activity change below about -50%; inconclusive = mostly about -30% to -49%
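THP-1 cells pretreated 1 hr with compounds (up to 57.5 uM final), then stimulated with LPS (250 ng/mL final) plus ATP (1.25 mM final); secreted IL-1B measured by AlphaLISA after 16 hr, decreased signal indicating inhibition.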
TDP1 cell CPT – qHTS for Inhibitors of human tyrosyl-DNA phosphodiesterase 1 (TDP1): qHTS in cells in presence of CPT; chicken DT40 Tdp1-/-;hTDP1 cells + 20 nM CPT, ATP luminescence, 48 h; Potency, µM (series often up to 46.2 µM), inactives show top-dose activity change, negative = growth inhibition, hits mostly inhibitors; 420,000 tested, 12% active; AID 686979, 2013; note: potency is the fitted concentration of half-maximal effect; nearly all actives have a fitted effect of over 55% in size
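Chicken DT40 Tdp1-/- cells stably complemented with human TDP1 were seeded at 400 cells/well in medium containing 20 nM camptothecin, exposed to pin-transferred compounds, and grown at 37 °C for at least 48 hr. Viability was read as ATP luminescence.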
ELG1 repair inh – qHTS screen for small molecules that inhibit ELG1-dependent DNA repair in human embryonic kidney (HEK293T) cells expressing luciferase-tagged ELG1; 330,000 tested, 2.3% active; HEK293T ELG1-luciferase reporter, luminescence, 16 h; DNA damage induced by 5-fluorouridine; Potency, µM (doses to about 46.1 µM), inactives show at the top dose activity change, negative = inhibition, hits mostly inhibitors; AID 504467, 2011; note: potency is the fitted concentration of half-maximal effect; nearly all actives have a fitted effect of over 55% in size
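Quantitative HTS, concentration-response format. 2,000 cells/well co-treated with 5-fluorouridine and compound, 16 hr in 5% CO2 at 37 °C; ONE-Glo luminescence read after 30 min.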
HT1080-NT tox – qHTS for induction of synthetic lethality in tumor cells producing 2HG: qHTS for the HT-1080-NT fibrosarcoma cell line | HT-1080-NT fibrosarcoma viability, CellTiter-Glo ATP luminescence, 48 h | Potency, µM (titrated, usually from 46.1 µM), without a hit: at the highest dose activity, negative = less viability, most hits filed as cytotoxic | 360,000 tested, 1.6% active;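 note: NT is the 2HG producing partner of a matched IDH1 knockdown line; potency is the fitted concentration of half-maximal effect; 0% = DMSO-treated cells and -100% = media-only wells without cells; nearly all actives have a fitted effect of over 55% in size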
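Compounds were tested in concentration-response format on HT-1080-NT cells for 48 hours at 37 degrees C. Cell viability came from CellTiter-Glo luminescence; curves were classified by r2, response magnitude and activity.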
TDP1 cell noCPT – qHTS for Inhibitors of human tyrosyl-DNA phosphodiesterase 1 (TDP1): qHTS in cells in absence of CPT | DT40 Tdp1-/- hTDP1 cells, no CPT, ATP luminescence, 48 h | Potency, µM (highest dose often 46.2 µM), inactives show at the highest dose activity change, negative = growth inhibition, most hits filed as inhibitors | 420,000 tested, 15% active; note: potency is the fitted concentration of half-maximal effect; nearly all actives have a fitted effect of over 55% in size
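Luminescent ATP content (CellTiter-Glo) served as the growth readout. Knockout chicken DT40 cells expressing human TDP1 were exposed to compounds without camptothecin for a minimum 48 hr at 37 °C.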
HT1080 IDH1KD tx – qHTS for induction of synthetic lethality in tumor cells producing 2HG: qHTS for the HT-1080-IDH1KD cell line | HT-1080 IDH1 knockdown viability, ATP luminescence, 48 h | Potency, µM (doses to about 46.1 µM), for inactives: top-dose activity, negative = toxicity, hits mostly cytotoxic | 360,000 tested, 2% active | AID 686971, 2013;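 note: potency is the fitted concentration of half-maximal effect; 0% = DMSO wells and -100% = cell-free medium wells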
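CellTiter-Glo luminescence after 48 h compound exposure at 37 degrees C of IDH1-knockdown HT-1080 cells in 5% FBS RPMI. %Activity scaled between DMSO wells and cell-free media wells, with curves fitted and assigned curve classes.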
Numbers without * were called inactive. Unless noted, calls come from the whole dose curve; as a rule, active = well fitted curve in the direction sought with a large enough effect; inconclusive = small, poorly fitted or top-dose-only effect, or another doubt; inactive = no such curve, though single readings can be large; an effect the other way counts as inactive or inconclusive. Unless noted, % is set by controls: 0 for no effect and ±100 for the full control effect.

Screening CCOC(=O)c1c(C)[nH]c(C(=O)CN2C(=O)NC(C)(c3ccc4ccccc4c3)C2=O)c1C (stereo unspecified) returned IL-1B inflam inh -26.3, TDP1 cell CPT inconclusive, ELG1 repair inh 16.4µM*, HT1080-NT tox inconclusive, TDP1 cell noCPT inconclusive and HT1080 IDH1KD tx inconclusive.
Screening CCOC(=O)[C@]12CCCC=C1N(Cc1ccc(Cl)cc1Cl)C(=O)[C@H](CC(=O)N1CCC(c3ccccc3)CC1)C2 returned IL-1B inflam inh 0.0, TDP1 cell CPT 16.4µM*, HT1080-NT tox -16.0%, TDP1 cell noCPT 18.4µM* and HT1080 IDH1KD tx inconclusive.
COc1ccc(-c2cccc(NS(=O)(=O)c3ccc(NC(C)=O)cc3)c2)nn1 was read as TDP1 cell CPT 18.4µM* and TDP1 cell noCPT 14.6µM*.
For CC(C)(C)C1=C(C#N)C(c2cc3c(cc2Br)OCO3)C(C#N)=C(N)O1 (stereo unspecified) the results were IL-1B inflam inh 41.4, TDP1 cell CPT -22.1%, ELG1 repair inh -3.5%, HT1080-NT tox 12.2%, TDP1 cell noCPT -18.9% and HT1080 IDH1KD tx 19.7%.
For CC(C)CC(=O)Nc1ccc2c(c1)nc(CCN1CCOCC1)n2C the results were IL-1B inflam inh 11.1, TDP1 cell CPT 2.3%, ELG1 repair inh 10.6%, HT1080-NT tox -0.5%, TDP1 cell noCPT 9.4% and HT1080 IDH1KD tx -0.1%.
`C=CC[C@H](CC(=O)N(CCO)Cc1ccccc1)C(=O)N[C@H](C)COC(=O)[C@@H](CC=C)Cc1ccc(F)cc1` gave IL-1B inflam inh -16.0, TDP1 cell CPT inconclusive, ELG1 repair inh inconclusive, HT1080-NT tox 1.6%, TDP1 cell noCPT 20.6µM* and HT1080 IDH1KD tx 3.1%.
For CC(C)OCCCNC(=O)COCC(=O)Nc1ccc(OCCc2ccccc2)cc1 the results were IL-1B inflam inh -2.1, TDP1 cell CPT 18.4µM*, ELG1 repair inh -17.8%, HT1080-NT tox inconclusive, TDP1 cell noCPT 13µM* and HT1080 IDH1KD tx -5.5%.
Screening CC(C)(C)N(Cc1ccccc1)C(=O)COC(=O)Cn1cnc2ccccc2c1=O returned IL-1B inflam inh -9.7, TDP1 cell CPT -6.9%, ELG1 repair inh -6.2%, HT1080-NT tox -0.8%, TDP1 cell noCPT -5.7% and HT1080 IDH1KD tx 11.3%.
COc1ccc(CC(N)c2csc(NC(=O)Nc3ccc(F)cc3)n2)cc1 (stereo unspecified) was read as IL-1B inflam inh -65.3*, TDP1 cell CPT 23.1µM*, HT1080-NT tox inconclusive, TDP1 cell noCPT 13µM* and HT1080 IDH1KD tx inconclusive.
For Cc1nc2c(OCc3ccccc3)cccn2c1CC#N the results were TDP1 cell CPT inconclusive and TDP1 cell noCPT -56.1%.
For COc1ccc(S(N)(=O)=O)cc1C(=O)OCC(=O)N1c2ccccc2NC(=O)C1(C)C the results were IL-1B inflam inh 4.3, TDP1 cell CPT 11.8%, ELG1 repair inh -5.3%, HT1080-NT tox 20.4%, TDP1 cell noCPT -16.0% and HT1080 IDH1KD tx 7.2%.
For Cc1cccc(OC(=O)CSc2nnc(-c3cccs3)o2)c1C the results were TDP1 cell CPT 6.6% and TDP1 cell noCPT -17.4%.
Screening COc1cccc(CNC(=O)CSc2cc(C)[nH]c(=O)n2)c1 returned TDP1 cell CPT 18.3% and TDP1 cell noCPT -0.4%.
CCCNC(=O)Cn1c(-c2ccc(F)cc2)cc(C(=O)OCC)c1C was read as IL-1B inflam inh -6.5, TDP1 cell CPT inconclusive, ELG1 repair inh -11.8%, HT1080-NT tox 24.0%, TDP1 cell noCPT 0.6% and HT1080 IDH1KD tx 9.5%.
